Records with an inconclusive call do not appear. Entries that show only a call come without a potency. Values without a mark were called inactive. Activity calls are given as the source filed them. The call rests on the fitted dose curve; in most records, active means well fitted cell-killing curve with a large enough effect; inconclusive means small, poorly fitted or top-dose-only effect, or effect the other way; inactive means no such curve, though single readings can be large or run the other way.
Columns and labels:
[1] = Viability qHTS for spleen associated tyrosine kinase inhibitor (SYKi) naive MV4-11 cells (AID 1963823); conditions: MV4-11 AML viability, CellTiter-Glo luminescence, 72 h; series mostly up to 45 µM; further: nearly all actives have a fitted effect of over 40% in size
Procedure, shortened: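 CellTiter-Glo luminescence, 10 min room-temperature incubation, gave viability. Cells: naive MV4-11 (500/well), treated 72 hr at 37 C, 5% CO2.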

[2] = Viability qHTS for spleen associated tyrosine kinase inhibitor (SYKi) drug resistant MV4-11 cells (AID 1963824); conditions: SYKi-resistant MV4-11 viability, CellTiter-Glo, 72 h; series mostly up to 45 µM; further: nearly all actives have a fitted effect of over 35% in size
Procedure, shortened: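 SYK-inhibitor-resistant MV4-11 AML cells were seeded at 500 per well onto compound and cultured 72 hours (37 °C, 5% CO2). CellTiter-Glo was then added, and after 10 min at room temperature, luminescence gave viability.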
Potency means the concentration at half of the fitted maximal effect.

Row | Compound | Potency [1] | Potency [2] | viability (% of control) [1] | viability, % of control [2]
1 | C/C=C1\[C@H](O[C@@H]2O[C@H](CO)[C@@H](O)[C@H](O)[C@H]2O)OC=C(C(=O)OC)[C@H]1CC(=O)OC | inactive | inactive | – | –
2 | Cc1onc(C(=O)N2CCN(C(c3ccc(Cl)cc3)c3ccc(Cl)cc3)CC2)c1[N+](=O)[O-] | 4.11 µM (active) | 4.61 µM (active) | – | –
3 | CC1=C2CC(=O)C(C)CC/C=C(\C)CC2OC1=O (configuration not stated) | inactive | inactive | – | –
4 | CCOC(=O)c1ccc(N(C)c2csc(-c3ccccc3)n2)cc1 | inactive | inactive | – | –
5 | C=C1CC[C@@H]2[C@@](C)(CO[C@@H]3O[C@H](CO)C(O)[C@H](O)C3O)[C@H](O)CC[C@@]2(C)[C@@H]1CC/C(C)=C/CO (some centres not stated) | – | – | 93.2% [at 9.25 µM] | 101% [at 9.25 µM]
6 | CC(/C=C/C1(O)C2(C)COC1(C)CC(=O)C2)O[C@@H]1O[C@H](CO)[C@@H](O)[C@H](O)[C@H]1O (some centres not stated) | inactive | inactive | – | –
7 | COc1cccc(C(=O)NCCNc2nc3cc(C)cc(C)c3cc2C#N)c1 | inactive | inactive | – | –
8 | Cc1ccccc1-c1cc(N2CCN(C)CC2)ncc1N(C)C(=O)C(C)(C)c1cc(C(F)(F)F)cc(C(F)(F)F)c1 | inactive | inactive | – | –
9 | CC[C@@H]([C@H](C)O)n1ncn(-c2ccc(N3CCN(c4ccc(OC[C@@H]5CO[C@@](Cn6cncn6)(c6ccc(F)cc6F)C5)cc4)CC3)cc2)c1=O | 11.9 µM (active) | 6.68 µM (active) | – | –
10 | CC(C)c1ccc(CO)cc1O[C@@H]1O[C@H](CO)[C@@H](O)[C@H](O)[C@H]1O | inactive | inactive | – | –
11 | CC(C)=CCCC1(C)Oc2cc3c(c4c2C2C(O4)C(C)(O)CCC21)CN(C(CCC(=O)O)C(=O)O)C3=O (configuration not stated) | inactive | inactive | – | –
12 | C=C1C(=O)O[C@@H]2[C@H]1CCC(C)=C(CCC(=O)O)[C@@]2(C)O | 9.2 µM (active) | 4.11 µM (active) | – | –
13 | C[C@@H]1O[C@@H](O[C@H]2[C@H](Oc3cc(O)c(C(=O)CCc4ccc(O)cc4)c(O)c3)O[C@H](CO)[C@@H](O)[C@@H]2O)[C@H](O)[C@H](O)[C@H]1O | inactive | inactive | – | –
14 | CN1c2ccccc2C(=O)N2CCC3c4ccccc4NC3C21 (configuration not stated) | 2.55 µM (active) | 1.8 µM (active) | – | –
15 | CC(C)C[C@@H]1NC(=O)[C@@H](Cc2ccccc2)NC(=O)C(CCCCCC(=O)C2CO2)NC(=O)[C@@H]2CCCCN2C1=O (some centres not stated) | 0.0252 µM (active) | 0.0126 µM (active) | – | –
16 | CC(C)(O)c1ccc2c(c1)C(=O)C[C@H]1[C@](C)(C(=O)O)CCC[C@]21C | inactive | inactive | – | –
17 | CN(CCCN1c2ccccc2CCc2ccccc21)CC(=O)c1ccc(Cl)cc1 | 23.7 µM (active) | 13.3 µM (active) | – | –
18 | CN1CCN(CCCN2c3ccccc3Sc3ccc(S(=O)(=O)N(C)C)cc32)CC1 | 11.9 µM (active) | 10.6 µM (active) | – | –
19 | C[C@@H]1O[C@@H](O[C@@H]2[C@@H](O)[C@H](O[C@H]3CC[C@@]4(C)C(CC[C@]5(C)C4CC=C4[C@@H]6CC(C)(C)CC[C@]6(C(=O)O[C@@H]6O[C@H](CO)[C@@H](O)[C@H](O)[C@H]6O)CC[C@]45C)C3(C)C)O[C@H](C(=O)O)[C@H]2O)[C@H](O)[C@H](O)[C@H]1O (some centres not stated) | – | – | 80.6% [at 9.25 µM] | 81.8% [at 9.25 µM]
20 | O=C(OC[C@H]1O[C@H](O[C@]2(CO)O[C@H](CO)[C@@H](O)[C@@H]2O)[C@H](O)[C@@H](O)[C@@H]1O)c1ccccc1 | inactive | inactive | – | –
21 | CCNC(=O)Nc1ncc(-c2cc(-c3c(C)cc(OC)cc3C)nc(-c3cnccn3)n2)s1 | inactive | inactive | – | –
22 | Nc1nc(N)c2nc(-c3cccc(O)c3)cnc2n1 | 1.84 µM (active) | 2.06 µM (active) | – | –
23 | Cc1ccccc1NC(=O)Nc1ccc(CC(=O)N(C)[C@@H](CC(C)C)C(=O)NCC[C@H](NC(=O)[C@@H]2CCCN2S(=O)(=O)c2cc(Cl)cc(Cl)c2)C(=O)O)cc1 | inactive | inactive | – | –
24 | COc1cc2ncc(-c3ccccc3)nc2cc1OC | 3.66 µM (active) | 4.61 µM (active) | – | –
25 | O=c1cc[nH]c(=S)[nH]1 | inactive | 11.9 µM (active) | – | –
26 | CC(CCC1(O)OC2CC3C4CCC5CC(O[C@@H]6O[C@H](CO)[C@@H](O)[C@H](O)[C@H]6O[C@@H]6O[C@@H](C)[C@H](O)[C@@H](O)[C@H]6O)C(O)CC5(C)C4CCC3(C)C2C1C)CO[C@@H]1O[C@H](CO)[C@@H](O)[C@H](O)[C@H]1O (some centres not stated) | – | – | 87.7% [at 9.25 µM] | 109% [at 9.25 µM]

Source: PubChem BioAssay (NCATS)
